# Measured values from the supplement of paper PMC10037445.
# Over roughly 2,900 compounds, “NF-kB SEAP reporter activity, fold change vs agonist alone” has its median near 0.99; the highest 2% begin near 2.6. Many of the other results were omitted from the sample, so the highest values are more common in it than they were.
# Legend:
# [1] = system: RAW-Dual; assay: NF-kB SEAP reporter activity, fold change vs agonist alone; higher = enhanced NF-kB activity
# How it was run: (§1)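 Supernatant from RAW-Dual macrophages was read after 20 hours for IRF by QuantiLuc luminescence and for NF-κB by QuantiBlue absorbance at 620 nm. The cells (50,000 cells/well in DMEM, 384-well plates, 37 °C, 5% CO2) had received 50 nL of library stock by pin tool and, 1 h later, a PRR agonist. Reporter activity is expressed relative to agonist-alone wells as fold change, and wells were flagged cytotoxic if IncuCyte confluency was under 70% of agonist controls in both mask sets.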
# [2] = system: RAW-Dual; assay: NF-kB SEAP reporter activity, fold change vs agonist alone; cytotoxicity flag (confluency mask): cytotoxic (confluency <70% of control); library stock concentration (final ~1000-fold dilution): 10 mM; higher = enhanced NF-kB activity
# How it was run: as §1
# [3] = system: RAW-Dual; assay: NF-kB SEAP reporter activity, fold change vs agonist alone; cytotoxicity flag (confluency mask): not cytotoxic; library stock concentration (final ~1000-fold dilution): 10 mM; higher = enhanced NF-kB activity
# How it was run: as §1
# [4] = system: RAW-Dual; assay: NF-kB SEAP reporter activity, fold change vs agonist alone; cytotoxicity flag (confluency mask): not cytotoxic; library stock concentration (final ~1000-fold dilution): .1 mM; higher = enhanced NF-kB activity
# How it was run: as §1
# [5] = library stock concentration (final ~1000-fold dilution): 10 mM, cytotoxicity flag (confluency mask): cytotoxic (confluency <70% of control), agonist: Imiquimod (TLR7) […]
# [6] = library stock concentration (final ~1000-fold dilution): 10 mM, cytotoxicity flag (confluency mask): cytotoxic (confluency <70% of control), agonist: MPLA (TLR4) […]
# [7] = agonist: ODN 1826 (TLR9) 0.5 ug/mL
# [8] = agonist: Pam2CSK4 (TLR2/6) 0.1 ug/mL
# [9] = agonist: Pam3CSK4 (TLR2/1) 0.1 ug/mL
# [10] = library stock concentration (final ~1000-fold dilution): 10 mM, cytotoxicity flag (confluency mask): not cytotoxic, agonist: Imiquimod (TLR7) […]
# [11] = library stock concentration (final ~1000-fold dilution): 10 mM, cytotoxicity flag (confluency mask): not cytotoxic, agonist: MPLA (TLR4) […]
smiles,measurement,setting,value
COc1ccc(CC2NCC(O)C2OC(C)=O)cc1 (stereo not drawn),NF-kB SEAP reporter activity,[1]; [5],0.133
same,NF-kB SEAP reporter activity,[1]; [6],0.231
same,NF-kB SEAP reporter activity,[2]; agonist: LPS (TLR4) 0.1 ug/mL,0.216
same,NF-kB SEAP reporter activity,[2]; [7],0.171
same,NF-kB SEAP reporter activity,[2]; [8],0.0635
same,NF-kB SEAP reporter activity,[2]; [9],0.145
O.O=C1C=CCC2C3CCCN4CCCC(CN12)C34 (stereo not drawn),NF-kB SEAP reporter activity,[1]; [10],0.531
same,NF-kB SEAP reporter activity,[1]; [11],0.792
same,NF-kB SEAP reporter activity,[3]; agonist: LPS (TLR4) 0.1 ug/mL,1.41
same,NF-kB SEAP reporter activity,[3]; [7],0.558
same,NF-kB SEAP reporter activity,[3]; [8],0.957
same,NF-kB SEAP reporter activity,[3]; [9],1.11
CC1=CC2Cc3[nH]c(=O)ccc3C3(C1)NCCCC23 (stereo not drawn),NF-kB SEAP reporter activity,[1]; [10],0.933
same,NF-kB SEAP reporter activity,[1]; [11],1.03
same,NF-kB SEAP reporter activity,[3]; agonist: LPS (TLR4) 0.1 ug/mL,1.12
same,NF-kB SEAP reporter activity,[3]; [7],0.952
same,NF-kB SEAP reporter activity,[3]; [8],1.11
same,NF-kB SEAP reporter activity,[3]; [9],1.22
O=C(CBr)N1CC([N+](=O)[O-])([N+](=O)[O-])C1,NF-kB SEAP reporter activity,[1]; [5],0.542
same,NF-kB SEAP reporter activity,[1]; [6],0.295
same,NF-kB SEAP reporter activity,[2]; agonist: LPS (TLR4) 0.1 ug/mL,0.335
same,NF-kB SEAP reporter activity,[2]; [7],0.252
same,NF-kB SEAP reporter activity,[2]; [8],0.0912
same,NF-kB SEAP reporter activity,[2]; [9],0.189
Cc1c(C(C)C2NCC(C)CC2O)ccc2c1CC1C2CC=C2CC(O)CCC21C (stereo not drawn),NF-kB SEAP reporter activity,[1]; [10],0.945
same,NF-kB SEAP reporter activity,[1]; [11],1.15
same,NF-kB SEAP reporter activity,[3]; agonist: LPS (TLR4) 0.1 ug/mL,1.1
same,NF-kB SEAP reporter activity,[3]; [7],1.02
same,NF-kB SEAP reporter activity,[3]; [8],0.866
same,NF-kB SEAP reporter activity,[3]; [9],1.03
Cc1sc2c(c1C)C(c1ccc(Cl)cc1)=NC(CC(=O)Nc1ccc(O)cc1)c1nnc(C)n1-2 (stereo not drawn),NF-kB SEAP reporter activity,[1]; [10],1.49
same,NF-kB SEAP reporter activity,[1]; [11],2.56
same,NF-kB SEAP reporter activity,[3]; agonist: LPS (TLR4) 0.1 ug/mL,3.19
same,NF-kB SEAP reporter activity,[3]; [7],2.24
same,NF-kB SEAP reporter activity,[3]; [8],0.856
same,NF-kB SEAP reporter activity,[3]; [9],1.74
Cc1sc2c(c1C)C(c1ccc(Cl)cc1)=NC(CC(=O)OC(C)(C)C)c1nnc(C)n1-2 (stereo not drawn),NF-kB SEAP reporter activity,[1]; [5],2.49
same,NF-kB SEAP reporter activity,[1]; [6],2.26
same,NF-kB SEAP reporter activity,[2]; agonist: LPS (TLR4) 0.1 ug/mL,2.05
same,NF-kB SEAP reporter activity,[2]; [7],1.9
same,NF-kB SEAP reporter activity,[2]; [8],0.784
same,NF-kB SEAP reporter activity,[2]; [9],1.19
Cc1sc2c(c1C)C(c1ccc(Cl)cc1)=NC(CC(N)=O)c1nnc(C)n1-2 (stereo not drawn),NF-kB SEAP reporter activity,[1]; [10],1.43
same,NF-kB SEAP reporter activity,[1]; [11],2.38
same,NF-kB SEAP reporter activity,[3]; agonist: LPS (TLR4) 0.1 ug/mL,2.51
same,NF-kB SEAP reporter activity,[3]; [7],1.97
same,NF-kB SEAP reporter activity,[3]; [8],0.734
same,NF-kB SEAP reporter activity,[3]; [9],1.69
CCNC(=O)CC1N=C(c2ccc(Cl)cc2)c2cc(OC)ccc2-n2c(C)nnc21 (stereo not drawn),NF-kB SEAP reporter activity,[1]; [10],1.41
same,NF-kB SEAP reporter activity,[1]; [11],2.47
same,NF-kB SEAP reporter activity,[3]; agonist: LPS (TLR4) 0.1 ug/mL,2.57
same,NF-kB SEAP reporter activity,[3]; [7],1.9
same,NF-kB SEAP reporter activity,[3]; [8],0.886
same,NF-kB SEAP reporter activity,[3]; [9],1.43
COc1ccc2c(c[n+](C)c3c4cc5c(cc4ccc23)OCO5)c1OC.Cl,NF-kB SEAP reporter activity,[1]; [10],0.228
same,NF-kB SEAP reporter activity,[1]; [11],0.224
same,NF-kB SEAP reporter activity,[3]; agonist: LPS (TLR4) 0.1 ug/mL,0.278
same,NF-kB SEAP reporter activity,[3]; [7],0.195
same,NF-kB SEAP reporter activity,[3]; [8],0.15
same,NF-kB SEAP reporter activity,[3]; [9],0.163
O=c1[nH]c2ccccc2n1C1CCN(Cc2ccc(-c3nc4cc5nc[nH]c5cc4nc3-c3ccccc3)cc2)CC1,NF-kB SEAP reporter activity,[1]; [10],0.45
same,NF-kB SEAP reporter activity,[1]; [11],1.05
same,NF-kB SEAP reporter activity,[3]; agonist: LPS (TLR4) 0.1 ug/mL,1.2
same,NF-kB SEAP reporter activity,[3]; [7],0.187
same,NF-kB SEAP reporter activity,[3]; [8],0.317
same,NF-kB SEAP reporter activity,[3]; [9],0.427
Br.COc1ccc2c(c1)C13CCCCC1C(C2)N(C)CC3.O (stereo not drawn),NF-kB SEAP reporter activity,[1]; [11],0.902
same,NF-kB SEAP reporter activity,[3]; agonist: LPS (TLR4) 0.1 ug/mL,0.802
same,NF-kB SEAP reporter activity,[3]; [7],0.615
same,NF-kB SEAP reporter activity,[3]; [8],0.806
same,NF-kB SEAP reporter activity,[3]; [9],0.824
Br.CN1C2CC(OC(=O)C(CO)c3ccccc3)CC1C1OC12.O.O.O (stereo not drawn),NF-kB SEAP reporter activity,[1]; [10],0.88
same,NF-kB SEAP reporter activity,[1]; [11],1.09
same,NF-kB SEAP reporter activity,[3]; agonist: LPS (TLR4) 0.1 ug/mL,0.989
same,NF-kB SEAP reporter activity,[3]; [7],0.789
same,NF-kB SEAP reporter activity,[3]; [8],1.04
same,NF-kB SEAP reporter activity,[3]; [9],1.12
Cc1cccc(-c2ccnc3c(C(N)=O)cnn23)c1,NF-kB SEAP reporter activity,"[1]; library stock concentration (final ~1000-fold dilution): .1 mM, cytotoxicity flag (confluency mask): not cytotoxic, agonist: Imiquimod (TLR7) […]",0.791
same,NF-kB SEAP reporter activity,"[1]; library stock concentration (final ~1000-fold dilution): .1 mM, cytotoxicity flag (confluency mask): not cytotoxic, agonist: MPLA (TLR4) […]",1.15
same,NF-kB SEAP reporter activity,[4]; agonist: LPS (TLR4) 0.1 ug/mL,1.21
same,NF-kB SEAP reporter activity,[4]; [7],1.28
same,NF-kB SEAP reporter activity,[4]; [8],1.25
same,NF-kB SEAP reporter activity,[4]; [9],1.13
